Laboratory results reported in PubChem BioAssay.
The source made the active and inactive calls.

What was measured:
[1] = system: Plasmodium falciparum Sir2 (PF13_0152, Sir2A); experiment: pfSir2 binders on small-molecule microarrays, primary screen, biochemical, small-molecule microarray, 635 nm fluorescence (AID 1098); details: small-molecule microarray binding, fluorescence 635 nm; higher = more signal;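 also: score merges spot fluorescence intensity with its signal-to-noise ratio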
[2] = small-molecule microarray binders of probe aDKK1, primary screen, biochemical, biotinylated probe, 635/667 nm fluorescence (AID 1099); details: higher = more signal;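 also: score merges 667nm spot fluorescence with signal to noise across triplicate slides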
[3] = small-molecule microarray binders of probe aCHRDL2, primary screen, biochemical, biotinylated probe, 635/667 nm fluorescence (AID 1100); details: higher = more signal
[4] = splicing luciferase reporter signal modulators, primary screen, spliceosome inhibition project, cell-based, HEK293, splice +/- reporter (AID 1101); details: luminescence, 24 h, higher = more signal, called active from +8 up or from −8 down;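 also: HEK293 cells carrying a splicing-competent luciferase reporter gene; test concentration not given here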
[5] = target: Fibroblast growth factor 10 (Homo sapiens) (UniProt O15520); experiment: FGF10 binders on small-molecule microarrays, primary screen, biochemical, small-molecule microarray, 635 nm fluorescence (AID 1102); details: FGF10 binding, fluorescence 635 nm, higher = more signal
Sequence of Fibroblast growth factor 10 (Homo sapiens) (O15520 whole entry, looked up): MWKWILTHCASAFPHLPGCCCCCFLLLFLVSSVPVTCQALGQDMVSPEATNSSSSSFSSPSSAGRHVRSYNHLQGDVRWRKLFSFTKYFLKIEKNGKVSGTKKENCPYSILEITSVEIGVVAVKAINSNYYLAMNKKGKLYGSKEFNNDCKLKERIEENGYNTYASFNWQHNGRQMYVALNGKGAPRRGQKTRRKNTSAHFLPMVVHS

[6] = system: glycogen synthase kinase-3 (GSK3A per assay name; protocol says GSK3B); experiment: GSK3 binders on small-molecule microarrays, primary screen, biochemical, small-molecule microarray, 635 nm fluorescence, GSK3A (AID 1103); details: small-molecule microarray binding, fluorescence 635 nm; higher = more signal; also: the record names both GSK3A and GSK3B
[7] = target: Epidermal growth factor receptor (Homo sapiens) (UniProt P00533); experiment: EGFR binders on small-molecule microarrays, primary screen, biochemical, small-molecule microarray, 635 nm fluorescence (AID 1104); details: EGFR binding, higher = more signal;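 also: score merges 667 nm emission intensity with spot signal to noise over triplicate slides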
Sequence of Epidermal growth factor receptor (Homo sapiens) (P00533 whole entry, looked up): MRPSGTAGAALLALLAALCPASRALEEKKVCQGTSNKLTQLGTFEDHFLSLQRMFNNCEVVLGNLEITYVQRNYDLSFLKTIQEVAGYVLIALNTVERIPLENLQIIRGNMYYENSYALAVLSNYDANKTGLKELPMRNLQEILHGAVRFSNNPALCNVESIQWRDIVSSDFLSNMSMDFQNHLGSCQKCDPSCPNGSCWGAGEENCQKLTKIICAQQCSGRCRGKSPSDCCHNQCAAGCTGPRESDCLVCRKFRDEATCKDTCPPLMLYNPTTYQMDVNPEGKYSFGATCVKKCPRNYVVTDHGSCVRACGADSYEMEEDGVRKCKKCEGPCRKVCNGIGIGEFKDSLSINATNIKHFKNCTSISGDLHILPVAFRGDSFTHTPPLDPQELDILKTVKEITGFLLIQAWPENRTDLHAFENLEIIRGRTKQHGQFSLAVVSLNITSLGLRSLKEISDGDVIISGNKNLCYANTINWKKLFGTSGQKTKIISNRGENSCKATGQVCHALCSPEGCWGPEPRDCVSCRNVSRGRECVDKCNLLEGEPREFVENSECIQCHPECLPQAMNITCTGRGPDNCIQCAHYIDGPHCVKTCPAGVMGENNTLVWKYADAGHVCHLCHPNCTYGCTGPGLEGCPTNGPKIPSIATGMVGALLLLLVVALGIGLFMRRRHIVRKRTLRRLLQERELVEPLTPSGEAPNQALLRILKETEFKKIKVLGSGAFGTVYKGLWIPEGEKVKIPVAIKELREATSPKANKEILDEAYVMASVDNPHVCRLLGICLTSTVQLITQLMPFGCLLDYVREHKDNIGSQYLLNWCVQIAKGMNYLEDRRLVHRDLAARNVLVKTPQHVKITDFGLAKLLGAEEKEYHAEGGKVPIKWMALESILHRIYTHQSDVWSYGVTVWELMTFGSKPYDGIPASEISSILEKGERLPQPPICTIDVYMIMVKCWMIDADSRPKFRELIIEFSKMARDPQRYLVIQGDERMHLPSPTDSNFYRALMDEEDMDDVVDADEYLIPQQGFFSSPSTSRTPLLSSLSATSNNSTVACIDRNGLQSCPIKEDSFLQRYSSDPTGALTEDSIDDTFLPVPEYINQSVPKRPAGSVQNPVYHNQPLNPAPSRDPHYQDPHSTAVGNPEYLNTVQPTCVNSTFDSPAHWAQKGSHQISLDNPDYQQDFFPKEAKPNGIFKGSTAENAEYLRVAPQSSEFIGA

[8] = target: Follistatin-related protein 3 (Homo sapiens) (UniProt O95633); experiment: FSTL3 binders on small-molecule microarrays, primary screen, biochemical, small-molecule microarray, 635 nm fluorescence (AID 1105); details: FSTL3 binding, higher = more signal;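 also: score merges emission near 667 nm and signal to noise per printed spot across three slides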
Sequence of Follistatin-related protein 3 (Homo sapiens) (O95633 whole entry, looked up): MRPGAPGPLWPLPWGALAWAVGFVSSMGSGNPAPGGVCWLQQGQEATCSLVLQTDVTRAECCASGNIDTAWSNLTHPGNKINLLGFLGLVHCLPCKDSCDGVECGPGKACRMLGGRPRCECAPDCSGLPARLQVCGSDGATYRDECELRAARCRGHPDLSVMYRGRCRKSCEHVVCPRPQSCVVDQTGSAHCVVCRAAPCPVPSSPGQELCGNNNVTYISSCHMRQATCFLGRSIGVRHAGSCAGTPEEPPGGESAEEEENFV

[9] = target: Dickkopf-related protein 1 (Homo sapiens) (UniProt O94907); experiment: DKK1 binders on small-molecule microarrays, primary screen, biochemical, small-molecule microarray, 635 nm fluorescence scan (AID 1106); details: DKK1 binding, higher = more signal;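 also: score merges emission near 667 nm with signal to noise over three replicate slides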
Sequence of Dickkopf-related protein 1 (Homo sapiens) (O94907 whole entry, looked up): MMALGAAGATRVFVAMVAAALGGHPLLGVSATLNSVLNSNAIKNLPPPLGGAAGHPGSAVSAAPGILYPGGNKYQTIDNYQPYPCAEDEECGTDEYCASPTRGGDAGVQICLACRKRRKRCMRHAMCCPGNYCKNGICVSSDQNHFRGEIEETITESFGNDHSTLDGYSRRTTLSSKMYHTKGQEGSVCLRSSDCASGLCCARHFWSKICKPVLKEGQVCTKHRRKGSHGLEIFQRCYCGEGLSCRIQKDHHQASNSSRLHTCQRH

[10] = system: Inhibin beta A chain (activin A); experiment: INHBA (activin A) binders on microarrays, primary screen, biochemical, small-molecule microarray, 635 nm fluorescence scan (AID 1107); details: small-molecule microarray binding, higher = more signal;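 also: mouse activin A protein probed at 4.33 µg/mL on printed slides; score merges bound-protein fluorescence near 667 nm with spot signal-to-noise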
[11] = system: Human papillomavirus type 1a protein E7 (residues 44-93); experiment: HPV1a E7 fragment binders on microarrays, primary screen, biochemical, small-molecule microarray, residues 44-93, 635 nm fluorescence (AID 1108); details: small-molecule microarray binding, fluorescence 635 nm; higher = more signal;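 also: E7 fragment applied at 1 µg/mL in TBST for 1 h at 4 C; score combines spot fluorescence with its signal to noise ratio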
[12] = modulators of HCV replicon luciferase signal, primary screen, HCV replication inhibitor project, Huh7 cells, luciferase reporter (AID 1109); details: 48 h, higher = more signal;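 also: huh7 hepatoma cells harbouring a luciferase neomycin HCV replicon reporter; luciferase luminescence as measure of HCV replicon replication; test concentration not given here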
[13] = target: Left-right determination factor 2 (Homo sapiens) (UniProt O00292); experiment: LEFTY2 binders on small-molecule microarrays, primary screen, biochemical, small-molecule microarray, 635 nm fluorescence scan (AID 1110); details: LEFTY2 binding, higher = more signal
Sequence of Left-right determination factor 2 (Homo sapiens) (O00292 whole entry, looked up): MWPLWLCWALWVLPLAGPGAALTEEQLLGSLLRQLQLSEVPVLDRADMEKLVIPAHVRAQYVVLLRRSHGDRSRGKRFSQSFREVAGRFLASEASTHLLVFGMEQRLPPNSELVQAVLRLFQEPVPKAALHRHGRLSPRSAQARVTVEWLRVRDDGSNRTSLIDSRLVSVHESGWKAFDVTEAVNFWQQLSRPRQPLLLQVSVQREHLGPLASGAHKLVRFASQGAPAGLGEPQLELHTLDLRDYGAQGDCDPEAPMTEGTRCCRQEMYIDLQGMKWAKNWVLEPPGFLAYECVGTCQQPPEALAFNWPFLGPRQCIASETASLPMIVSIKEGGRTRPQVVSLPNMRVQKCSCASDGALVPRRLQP

[14] = target: Calmodulin-1 (Homo sapiens) (UniProt P0DP23); experiment: CALM1 binders on microarrays, EGTA buffer, profiling panel, biochemical, small-molecule microarray, Cy5-labelled CALM1 (AID 1111); details: Cy5-CALM1 binding fluorescence, higher = more signal;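 also: labelled calmodulin applied in Tris saline Tween buffer holding calcium plus EGTA and DTT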
[15] = target: Calmodulin-1 (Homo sapiens) (UniProt P0DP23); experiment: calcium-bound CALM1 binders on microarrays, profiling panel, artefact control for SMM control-protein annotation, biochemical, small-molecule microarray, Cy5-labelled CALM1, plus calcium (AID 1112); details: Cy5-CALM1 binding fluorescence, higher = more signal;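 also: score merges spot fluorescence with signal to noise from triplicate slides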
[16] = small-molecule microarray binders of probe aWnt5a, primary screen, biochemical, biotinylated probe, 635/667 nm fluorescence (AID 1113); details: higher = more signal;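 also: score merges 667 nm fluorescence intensity with signal-to-noise per printed feature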
[17] = small-molecule microarray binders of probe aShh, primary screen, biochemical, biotinylated probe, 635/667 nm fluorescence (AID 1114); details: higher = more signal;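 also: probe is biotin-labelled aShh protein from a stem cell growth factor screen; measures binding of labelled protein to compounds printed on the slide; score merges feature fluorescence at 667 nm with signal-to-noise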
[18] = small-molecule microarray binders of probe aNog, primary screen, biochemical, biotinylated probe, 635/667 nm fluorescence (AID 1115); details: higher = more signal;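 also: probe is biotinylated aNog protein used at 0.15 µg/mL for 1 h at 4 C; z-score combines 667 nm fluorescence of each spot with its signal to noise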
[19] = target: Torsin-1A-interacting protein 1 (Homo sapiens) (UniProt Q5JTV8); experiment: LAP1 binders from COS7 cell lysate, primary screen, small-molecule microarray, 635/667 nm fluorescence (AID 1116); details: COS7-hLAP1 lysate binding, 635 nm fluorescence, higher = more signal
Sequence of Torsin-1A-interacting protein 1 (Homo sapiens) (Q5JTV8 whole entry, looked up): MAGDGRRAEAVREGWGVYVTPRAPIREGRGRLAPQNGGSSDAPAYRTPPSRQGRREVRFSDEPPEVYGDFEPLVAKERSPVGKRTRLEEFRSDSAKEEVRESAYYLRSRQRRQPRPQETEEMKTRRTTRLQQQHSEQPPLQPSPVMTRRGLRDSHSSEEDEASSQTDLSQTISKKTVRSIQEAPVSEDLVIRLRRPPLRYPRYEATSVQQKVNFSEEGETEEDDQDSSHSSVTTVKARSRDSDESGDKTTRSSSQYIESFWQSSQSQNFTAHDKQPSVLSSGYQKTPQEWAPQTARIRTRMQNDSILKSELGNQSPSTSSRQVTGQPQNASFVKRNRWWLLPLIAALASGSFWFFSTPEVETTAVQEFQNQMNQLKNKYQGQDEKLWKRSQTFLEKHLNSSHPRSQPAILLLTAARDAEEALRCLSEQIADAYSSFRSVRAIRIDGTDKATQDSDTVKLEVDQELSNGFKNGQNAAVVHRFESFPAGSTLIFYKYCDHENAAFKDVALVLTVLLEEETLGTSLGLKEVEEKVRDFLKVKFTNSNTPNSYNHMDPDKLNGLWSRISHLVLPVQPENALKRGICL

[20] = target: Alpha-bungarotoxin (Bungarus multicinctus) (UniProt P60615); experiment: alpha-bungarotoxin binders on microarray, profiling panel, artefact control for SMM control protein annotation, biochemical, small-molecule microarray, Alexa647 label, 635/667 nm fluorescence (AID 1117); details: alpha-BTX-A647 binding fluorescence, higher = more signal
Sequence of Alpha-bungarotoxin (Bungarus multicinctus) (P60615 whole entry, looked up): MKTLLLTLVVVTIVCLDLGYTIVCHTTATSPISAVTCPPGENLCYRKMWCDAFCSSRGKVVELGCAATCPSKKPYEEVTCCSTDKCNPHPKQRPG

SMILES	composite z-score [1]	composite z-score [2]	composite z-score [3]	z-score [4]	composite z-score [5]	composite z-score [6]	composite z-score [7]	composite z-score [8]	composite z-score [9]	composite z-score [10]	composite z-score [11]	z-score [12]	composite z-score [13]	composite z-score [14]	composite z-score [15]	composite z-score [16]	composite z-score [17]	composite z-score [18]	composite z-score [19]	composite z-score [20]
COC(=O)[C@@]1(Cc2ccc(OC)cc2)[C@H]2c3cc(C(=O)N4CCCC4)n(Cc4c(-c5ccccc5)noc4C)c3C[C@H]2CN1C(=O)c1ccccc1	0.743	1.08	1.12	-3.14 (inactive)	1.4	0.495	0.713	1.2	-0.414	0.641	1.41	-2.21	-0.181	1.5	0.716	0.42	0.268	1.85	0.764	0.818
C=C(C)c1cc2c(c(CCCCCC)n1)[Si](C(C)C)(C(C)C)OC2	-0.491	-0.304	0.149	-0.392 (inactive)	-1.04	-1.18	-1.01	-1.24	-1.31	0.138	-1.01	-0.35	-1.08	-0.689	0.603	-0.145	-0.123	-0.295	-1.07	-0.676
O=C1C[C@@](C(=O)NCCN2CCOCC2)(c2ccc([N+](=O)[O-])cc2)[C@@H](c2ccc(CO)cc2I)N1C1CCCCC1	0.979	-0.0973	-0.0907	-0.131 (inactive)	0.76	1.15	0.593	0.926	0.397	0.454	1.18	-2.66	0.369	-0.413	-0.173	-0.0445	0.0611	0.079	0.646	1.43
COC(=O)[C@@]1(Cc2ccccc2N=[N+]=[N-])N=C(c2ccc(OCCCO)cc2)O[C@H]1c1ccccc1N=[N+]=[N-]	1.52	0.793	1	7.07 (inactive)	0.386	0.65	-0.098	0.419	0.0345	1.31	0.193	-3.4	-0.182	0.178	-0.62	0.027	-0.064	1.05	0.435	0.726
CCOC(=O)C1=CC[C@@H](c2cccc(Cl)c2)N(S(=O)(=O)c2ccc(C)cc2)C1	0.925	0.419	0.877	-2.03 (inactive)	0.674	0.0076	0.101	-0.0034	0.0677	0.539	0.412	-1.76	-0.326	1.06	0.573	-0.232	-0.0035	0.424	2.68	0.703
CN1C(=O)C2C=CC(C(O)c3cccc(O)c3)N(Nc3ccccc3)C2C1=O (stereo not given)	1.15	0.14	0.285	1.27 (inactive)	0.517	-0.236	-0.288	-0.0255	-0.208	0.866	-0.286	0.359	0.13	-0.185	-0.09	0.0597	1.72	0.582	0.203	0.041
[N-]=[N+]=Nc1ccccc1[C@@H]1OC(c2ccc(OCCCO)cc2)=N[C@]1(Cc1ccccc1)C(=O)NCC(O)CO (stereo not given in full)	1.08	1.33	1.4	-1.37 (inactive)	0.915	-0.216	-0.433	0.18	-0.647	1.09	0.883	-1.34	-0.879	2.21	1.18	0.0189	0.4	-0.4	2.95	2.56
CN(C)C(=O)C1N=C(c2ccc(OCCCO)cc2)N(c2ccccc2)O1 (stereo not given)	1.22	0.0309	-0.0552	-1.06 (inactive)	1.5	1.13	0.662	0.739	0.726	-0.319	1.41	-0.842	1.28	1.21	-0.0846	-0.0486	-0.0733	-0.461	0.81	0.741
CCCCCCCCCCC(O)C1C=CC2C(=O)N(C)C(=O)C2N1Nc1ccc([N+](=O)[O-])cc1[N+](=O)[O-] (stereo not given)	0.781	0.899	0.905	1.62 (inactive)	0.141	0.461	-0.497	0.323	-0.57	0.894	1.38	-1.06	-0.323	1.62	1.05	0.0308	0.151	0.441	1.83	1.18
CN1C(=O)C2C=CC(C(O)c3cccc4ccccc34)N(N3CCCCC3)C2C1=O (stereo not given)	1.52	1.11	1.21	1.81 (inactive)	0.595	1.31	0.396	1.09	0.353	0.784	0.817	-0.474	0.349	2.23	1.02	-0.027	-0.0055	1.04	2.45	1.67
COc1ccc([Si](C)(C)[C@@H]2[C@@H](CC(=O)N(CCO)Cc3ccccc3)O[C@]3(C(=O)N(Cc4cccc(N5CCOC5=O)c4)c4ccccc43)[C@H]2C)cc1	1.07	-0.178	-0.29	-0.244 (inactive)	0.386	0.688	0.41	0.468	0.291	0.523	-0.139	-3.7	0.538	-0.561	-0.44	-0.173	-0.0011	-0.237	0.861	1.2
